{"source": "PubChem BioAssay (EPA / NIEHS)", "note": "Inconclusive results are not listed. Active and inactive are the calls of the source. How the source made its calls, unless noted: active means hit-call score of the fitted dose curve at least 0.9, where 1 is the maximum; inactive means score below 0.9.", "data": [{"experiment": "IUF_NPC2a_radial_glia_migration_72hr: Leibniz Research Institute for Environmental Medicine (IUF) 72-hour Neural Progenitor Cell Migration Assay for Radial Glia Migration (NPC2a) (AID 2284299)", "how_it_was_run": "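Readout: mean of four manual brightfield measurements of radial glia migration distance (um) at 72 h. hNPC spheres (0.3 mm) exposed to 7 compound concentrations plus solvent control on PDL/laminin, 37C, 5% CO2; activity fitted relative to DMSO.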", "values": [{"compound": "BrC1CC(Br)CC(Br)CC(Br)CC(Br)CC(Br)C1", "note": "(centres undefined)", "outcome": "inactive"}, {"compound": "CC(CNC(=S)[S-])NC(=S)[S-].[Zn+2]", "note": "(centres undefined)", "outcome": "inactive"}, {"compound": "CC(=O)N[C@@H](CC(=O)O)C(=O)O", "outcome": "inactive"}, {"compound": "CC(C)c1nn(C(=O)NC(C)(C)C)c(=O)n1N", "outcome": "inactive"}, {"compound": "Cc1[nH]n(C)c(=O)c1C(=O)c1ccc(C(F)(F)F)cc1S(C)(=O)=O", "outcome": "inactive"}, {"compound": "CCCCOCCOP(=O)(O)OCCOCCCC", "outcome": "inactive"}, {"compound": "F", "outcome": "inactive"}, {"compound": "CCCCCC(C)(CC)C(=O)NC", "note": "(centres undefined)", "AC50": "1.02 µM (active)"}, {"compound": "C[C@@H]1CCO[C@H]2Cn3cc(C(=O)NCc4ccc(F)cc4F)c(=O)c(O)c3C(=O)N12", "outcome": "inactive"}, {"compound": "CN(C)CCCn1cc(C2=C(c3c[nH]c4ccccc34)C(=O)NC2=O)c2ccccc21", "AC50": "11.3 µM (active)"}, {"compound": "CCCCCC=C(C)C(CC)CCO", "note": "(centres undefined)", "outcome": "inactive"}, {"compound": "CCc1ccccc1", "outcome": "inactive"}, {"compound": "C[C@@H]1CC[C@@H](C(C)(C)O)[C@H](O)C1", "outcome": "inactive"}, {"compound": "CC(C)O", "outcome": "inactive"}, {"compound": "CC(=O)OC/N=[N+](\\C)[O-]", "outcome": "inactive"}]}, {"experiment": "IUF_NPC2b_neuronal_migration_120hr: Leibniz Research Institute for Environmental Medicine (IUF) 120-hour Neural Progenitor Cell Migration Assay for Neuron Migration (NPC2b) (AID 2284300)", "how_it_was_run": "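0.3 mm hNPC spheres on poly-D-lysine/laminin in N2 differentiation medium exposed 120 h, half-medium refresh day 3; 7 concentrations, DMSO max 0.1%. Neuron (TUBB3) distance from sphere core by ICC imaging, normalised to radial glia migration.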", "values": [{"compound": "BrC1CC(Br)CC(Br)CC(Br)CC(Br)CC(Br)C1", "note": "(centres undefined)", "AC50": "3.11 µM (active)"}, {"compound": "CC(CNC(=S)[S-])NC(=S)[S-].[Zn+2]", "note": "(centres undefined)", "outcome": "inactive"}, {"compound": "CC(=O)N[C@@H](CC(=O)O)C(=O)O", "outcome": "inactive"}, {"compound": "CC(C)c1nn(C(=O)NC(C)(C)C)c(=O)n1N", "outcome": "inactive"}, {"compound": "Cc1[nH]n(C)c(=O)c1C(=O)c1ccc(C(F)(F)F)cc1S(C)(=O)=O", "outcome": "inactive"}, {"compound": "CCCCOCCOP(=O)(O)OCCOCCCC", "outcome": "inactive"}, {"compound": "F", "outcome": "inactive"}, {"compound": "CCCCCC(C)(CC)C(=O)NC", "note": "(centres undefined)", "outcome": "inactive"}, {"compound": "C[C@@H]1CCO[C@H]2Cn3cc(C(=O)NCc4ccc(F)cc4F)c(=O)c(O)c3C(=O)N12", "outcome": "inactive"}, {"compound": "CN(C)CCCn1cc(C2=C(c3c[nH]c4ccccc34)C(=O)NC2=O)c2ccccc21", "AC50": "16.3 µM (active)"}, {"compound": "CCCCCC=C(C)C(CC)CCO", "note": "(centres undefined)", "outcome": "inactive"}, {"compound": "CCc1ccccc1", "outcome": "inactive"}, {"compound": "C[C@@H]1CC[C@@H](C(C)(C)O)[C@H](O)C1", "outcome": "inactive"}, {"compound": "CC(C)O", "outcome": "inactive"}, {"compound": "CC(=O)OC/N=[N+](\\C)[O-]", "outcome": "inactive"}]}, {"experiment": "IUF_NPC3_neuronal_differentiation_120hr: Leibniz Research Institute for Environmental Medicine (IUF) 120-hour Neuronal Differentiation Assay (NPC3) (AID 2284301)", "how_it_was_run": "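hNPC spheres, PDL/laminin, DMEM/F12 3:1 + 1% N2, 37C, 5% CO2; 7 concentrations + solvent control, 5 d exposure, half-change day 3. Fix 120 h; TUBB3/Hoechst ICC, CNN neuron calling; % neurons vs nuclei, DMSO-normalized.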", "values": [{"compound": "BrC1CC(Br)CC(Br)CC(Br)CC(Br)CC(Br)C1", "note": "(centres undefined)", "AC50": "1.72 µM (active)"}, {"compound": "CC(CNC(=S)[S-])NC(=S)[S-].[Zn+2]", "note": "(centres undefined)", "outcome": "inactive"}, {"compound": "CC(=O)N[C@@H](CC(=O)O)C(=O)O", "outcome": "inactive"}, {"compound": "CC(C)c1nn(C(=O)NC(C)(C)C)c(=O)n1N", "outcome": "inactive"}, {"compound": "Cc1[nH]n(C)c(=O)c1C(=O)c1ccc(C(F)(F)F)cc1S(C)(=O)=O", "outcome": "inactive"}, {"compound": "CCCCOCCOP(=O)(O)OCCOCCCC", "outcome": "inactive"}, {"compound": "F", "outcome": "inactive"}, {"compound": "CCCCCC(C)(CC)C(=O)NC", "note": "(centres undefined)", "outcome": "inactive"}, {"compound": "C[C@@H]1CCO[C@H]2Cn3cc(C(=O)NCc4ccc(F)cc4F)c(=O)c(O)c3C(=O)N12", "outcome": "inactive"}, {"compound": "CN(C)CCCn1cc(C2=C(c3c[nH]c4ccccc34)C(=O)NC2=O)c2ccccc21", "AC50": "16.2 µM (active)"}, {"compound": "CCCCCC=C(C)C(CC)CCO", "note": "(centres undefined)", "outcome": "inactive"}, {"compound": "CCc1ccccc1", "outcome": "inactive"}, {"compound": "C[C@@H]1CC[C@@H](C(C)(C)O)[C@H](O)C1", "outcome": "inactive"}, {"compound": "CC(C)O", "outcome": "inactive"}, {"compound": "CC(=O)OC/N=[N+](\\C)[O-]", "outcome": "inactive"}]}, {"experiment": "IUF_NPC4_neurite_length_120hr: Leibniz Research Institute for Environmental Medicine (IUF) 120-hour Neuronal Morphology Assay for Neurite Length (NPC4) (AID 2284302)", "how_it_was_run": "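hNPC spheres (0.3 mm, fetal brain GW 16-19) on PDL/laminin, DMEM:F12 3:1 + 1% N2, 37C 5% CO2; 7 concs + solvent control, day 0-5, half medium change d3; fix 120 h, TUBB3 ICC, mean neurite length um vs DMSO.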", "values": [{"compound": "BrC1CC(Br)CC(Br)CC(Br)CC(Br)CC(Br)C1", "note": "(centres undefined)", "AC50": "1.04 µM (active)"}, {"compound": "CC(CNC(=S)[S-])NC(=S)[S-].[Zn+2]", "note": "(centres undefined)", "AC50": "50 µM (active)"}, {"compound": "CC(=O)N[C@@H](CC(=O)O)C(=O)O", "outcome": "inactive"}, {"compound": "CC(C)c1nn(C(=O)NC(C)(C)C)c(=O)n1N", "outcome": "inactive"}, {"compound": "Cc1[nH]n(C)c(=O)c1C(=O)c1ccc(C(F)(F)F)cc1S(C)(=O)=O", "outcome": "inactive"}, {"compound": "CCCCOCCOP(=O)(O)OCCOCCCC", "outcome": "inactive"}, {"compound": "F", "outcome": "inactive"}, {"compound": "CCCCCC(C)(CC)C(=O)NC", "note": "(centres undefined)", "outcome": "inactive"}, {"compound": "C[C@@H]1CCO[C@H]2Cn3cc(C(=O)NCc4ccc(F)cc4F)c(=O)c(O)c3C(=O)N12", "outcome": "inactive"}, {"compound": "CN(C)CCCn1cc(C2=C(c3c[nH]c4ccccc34)C(=O)NC2=O)c2ccccc21", "AC50": "4.06 µM (active)"}, {"compound": "CCCCCC=C(C)C(CC)CCO", "note": "(centres undefined)", "outcome": "inactive"}, {"compound": "CCc1ccccc1", "outcome": "inactive"}, {"compound": "C[C@@H]1CC[C@@H](C(C)(C)O)[C@H](O)C1", "outcome": "inactive"}, {"compound": "CC(C)O", "outcome": "inactive"}, {"compound": "CC(=O)OC/N=[N+](\\C)[O-]", "outcome": "inactive"}]}, {"experiment": "IUF_NPC5_oligodendrocyte_differentiation_120hr: Leibniz Research Institute for Environmental Medicine (IUF) 120-hour Oligodendrocyte Differentiation Assay (NPC5) (AID 2284304; active means hit-call score of the fitted dose curve at least 0.9, where 1 is the maximum;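 further: primary human fetal neural progenitor spheres plated to migrate and differentiate; share of O4-positive cells among Hoechst nuclei found by CNN image analysis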)", "how_it_was_run": "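Human fetal neural progenitor spheres (0.3 mm) plated on poly-D-lysine/laminin in N2 differentiation medium and exposed for 120 h at 7 concentrations, with half-medium renewal at day 3. O4-positive cells identified by CNN, expressed as percent of Hoechst nuclei.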", "values": [{"compound": "BrC1CC(Br)CC(Br)CC(Br)CC(Br)CC(Br)C1", "note": "(centres undefined)", "AC50": "0.856 µM (active)"}, {"compound": "CC(CNC(=S)[S-])NC(=S)[S-].[Zn+2]", "note": "(centres undefined)", "outcome": "inactive"}, {"compound": "CC(=O)N[C@@H](CC(=O)O)C(=O)O", "outcome": "inactive"}, {"compound": "CCCCCC(C)(CC)C(=O)NC", "note": "(centres undefined)", "outcome": "inactive"}, {"compound": "C[C@@H]1CCO[C@H]2Cn3cc(C(=O)NCc4ccc(F)cc4F)c(=O)c(O)c3C(=O)N12", "outcome": "inactive"}, {"compound": "CN(C)CCCn1cc(C2=C(c3c[nH]c4ccccc34)C(=O)NC2=O)c2ccccc21", "AC50": "0.746 µM (active)"}, {"compound": "CCCCCC=C(C)C(CC)CCO", "note": "(centres undefined)", "outcome": "inactive"}, {"compound": "CCc1ccccc1", "outcome": "inactive"}, {"compound": "C[C@@H]1CC[C@@H](C(C)(C)O)[C@H](O)C1", "outcome": "inactive"}, {"compound": "CC(=O)OC/N=[N+](\\C)[O-]", "outcome": "inactive"}]}, {"experiment": "IUF_NPC2-5_cytotoxicity_72hr: Cytotoxicity Assessment at 72 hours in the Leibniz Research Institute for Environmental Medicine (IUF) Neural Progenitor Cell Migration and Differentiation Assay for Cytotoxicity (NPC2-5) (AID 2284306; active means hit-call score of the fitted dose curve at least 0.9, where 1 is the maximum;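 further: LDH release into supernatant measured by resorufin fluorescence marking membrane damage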)", "how_it_was_run": "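hNPC spheres (0.3 mm), PDL/laminin, DMEM/F12 3:1 + 1% N2; cpd from d0, 7 concs + SC, DMSO max 0.1%; half-medium refresh d3. Readout: supernatant LDH via resorufin fluorescence (RFU), 72 h; gain-of-signal fit.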", "values": [{"compound": "BrC1CC(Br)CC(Br)CC(Br)CC(Br)CC(Br)C1", "note": "(centres undefined)", "outcome": "inactive"}, {"compound": "CC(CNC(=S)[S-])NC(=S)[S-].[Zn+2]", "note": "(centres undefined)", "AC50": "60.5 µM (active)"}, {"compound": "CC(=O)N[C@@H](CC(=O)O)C(=O)O", "outcome": "inactive"}, {"compound": "CC(C)c1nn(C(=O)NC(C)(C)C)c(=O)n1N", "outcome": "inactive"}, {"compound": "Cc1[nH]n(C)c(=O)c1C(=O)c1ccc(C(F)(F)F)cc1S(C)(=O)=O", "outcome": "inactive"}, {"compound": "CCCCOCCOP(=O)(O)OCCOCCCC", "outcome": "inactive"}, {"compound": "F", "outcome": "inactive"}, {"compound": "CCCCCC(C)(CC)C(=O)NC", "note": "(centres undefined)", "outcome": "inactive"}, {"compound": "C[C@@H]1CCO[C@H]2Cn3cc(C(=O)NCc4ccc(F)cc4F)c(=O)c(O)c3C(=O)N12", "outcome": "inactive"}, {"compound": "CN(C)CCCn1cc(C2=C(c3c[nH]c4ccccc34)C(=O)NC2=O)c2ccccc21", "AC50": "13.9 µM (active)"}, {"compound": "CCCCCC=C(C)C(CC)CCO", "note": "(centres undefined)", "outcome": "inactive"}, {"compound": "CCc1ccccc1", "outcome": "inactive"}, {"compound": "C[C@@H]1CC[C@@H](C(C)(C)O)[C@H](O)C1", "outcome": "inactive"}, {"compound": "CC(C)O", "outcome": "inactive"}]}]}
